PubChem BioAssay (NCI)
The panel holds about 79,000 compounds, 15% with a hit somewhere; the sample as a whole holds those more often. Unmarked numbers belong to inactive results. The source made the active and inactive calls. No stated cut-off is given here; in the data, active means growth inhibition above about 70%; inactive means the rest.

Key:
[1] = NCI Yeast Anticancer Drug Screen. Data for the rad50 strain (AID 155);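 further: 0% = growth of vehicle-only cultures of the same strain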; details: S. cerevisiae rad50 strain growth inhibition, stronger effect = higher value
Procedure, shortened: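 Readout: growth inhibition relative to vehicle-treated cultures. Compound exposure was carried out in a genetically defined yeast strain deficient in DNA damage repair.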

[2] = NCI Yeast Anticancer Drug Screen. Data for the mec2-1 strain (AID 157); details: S. cerevisiae mec2-1 strain, stronger effect = higher value
Procedure, shortened: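 Vehicle-treated cultures served as reference for growth inhibition of compound-exposed mec2-1 yeast.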

[3] = NCI Yeast Anticancer Drug Screen. Data for the sgs1 mgt1 strain (AID 161);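 further: 0% = growth of cultures given vehicle only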; details: S. cerevisiae sgs1 mgt1 strain, stronger effect = higher value
Procedure, shortened: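 Genetically altered yeast, compound exposure, growth inhibition relative to vehicle.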

[4] = NCI Yeast Anticancer Drug Screen. Data for the cln2 rad14 strain (AID 165);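 further: 0% = growth equal to vehicle treated cultures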; details: S. cerevisiae cln2 rad14 strain, stronger effect = higher value
Procedure, shortened: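 Each compound was tested on cln2 rad14 yeast. Inhibition of growth was calculated against vehicle-exposed controls.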

[5] = NCI Yeast Anticancer Drug Screen. Data for the bub3 strain (AID 167); details: S. cerevisiae bub3 mutant strain, stronger effect = higher value
Procedure, shortened: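 Readout: yeast growth inhibition, expressed relative to vehicle-only wells. The test organism is a mutant strain from a panel with lesions in DNA repair or checkpoint genes.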

[6] = NCI Yeast Anticancer Drug Screen. Data for the mlh1 rad18 strain (AID 175); details: S. cerevisiae mlh1 rad18 strain growth inhibition, stronger effect = higher value
Procedure, shortened: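 Vehicle-treated cultures served as the reference for growth inhibition in a yeast strain carrying DNA damage repair alterations exposed to each compound.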

[7] = at 5.0 µM (retest, dose inferred, filed as 0.5)
[8] = at 50.0 µM (retest, dose inferred, filed as 5.0)

| SMILES | growth inhibition [1, 7] | growth inhibition [1, 8] | growth inhibition ([1]; at 50.0 µM) | growth inhibition [2, 7] | growth inhibition [2, 8] | growth inhibition ([2]; at 50.0 µM) | growth inhibition [3, 7] | growth inhibition [3, 8] | growth inhibition ([3]; at 50.0 µM) | growth inhibition [4, 7] | growth inhibition [4, 8] | growth inhibition ([4]; at 50.0 µM) | growth inhibition [5, 7] | growth inhibition [5, 8] | growth inhibition ([5]; at 50.0 µM) | growth inhibition [6, 7] | growth inhibition [6, 8] | growth inhibition ([6]; at 50.0 µM) |
| --- | --- | --- | --- | --- | --- | --- | --- | --- | --- | --- | --- | --- | --- | --- | --- | --- | --- | --- |
| O=[N+]([O-])c1c(C=Nc2ccccc2)oc(-c2c(O)ccc3ccccc23)c1-c1c(O)ccc2ccccc12 | 1% | 2% | 98.7% (active) | -13% | -11% | 98.7% (active) | -7% | -4% | 98.8% (active) | -30% | -26% | 98.5% (active) | 3% | 3% | 98.8% (active) | -2% | -1% | 98.8% (active) |
| CSc1nc(COC(=O)NC(C)C)c(COC(=O)NC(C)C)n1-c1ccccc1 | -12% | 11% | -17.1% | 23% | 11% | 4.2% | -19% | -6% | -6.15% | 13% | 4% | 53.1% | 8% | 22% | -12.7% | -1% | -6% | 18.9% |
| CCCCCCCCCCCCCCCCNCCCCCCCC(=O)O | -1% | 64% | 75% (active) | 4% | 49% | 35.2% | 14% | 92% (active) | 75.9% (active) | 7% | 26% | 72% (active) | 6% | 73% (active) | 39.2% | 2% | 66% | 74.5% (active) |
| Nc1ccc(Cl)c2ccccc12 | -1% | 42% | 84.2% (active) | -4% | 20% | 76.8% (active) | -5% | 12% | 71.2% (active) | 40% | 26% | 53.5% | 6% | 48% | 57.9% | -4% | 33% | 74.5% (active) |
| Cn1c(=S)c2[nH]c(=S)[nH]c2n(C)c1=O | 85% (active) | 91% (active) | 97.2% (active) | 91% (active) | 92% (active) | 96.7% (active) | 94% (active) | 96% (active) | 96.7% (active) | 78% (active) | 47% | 80.3% (active) | 91% (active) | 89% (active) | 96.7% (active) | 92% (active) | 93% (active) | 97.2% (active) |
| O=[N+]([O-])CC(O)c1ccccc1Cl (configuration not stated) | 90% (active) | 98% (active) | 99.3% (active) | 5% | 99% (active) | 99.7% (active) | -15% | 99% (active) | 99.5% (active) | -4% | 98% (active) | 98.7% (active) | 16% | 98% (active) | 99.4% (active) | 30% | 99% (active) | 99.2% (active) |
| N#CC1=C(N)OC(c2ccccc2)=C(C#N)C1c1ccccc1 (configuration not stated) | 90% (active) | 99% (active) | 99.2% (active) | 97% (active) | 100% (active) | 99.5% (active) | 96% (active) | 100% (active) | 99.3% (active) | 98% (active) | 99% (active) | 99.2% (active) | 98% (active) | 99% (active) | 99.5% (active) | 97% (active) | 99% (active) | 99.3% (active) |
| O=CC(O)CN1CCCC1 (configuration not stated) | -2% | 11% | 49.6% | 0% | 14% | 53.2% | 2% | 8% | 87.7% (active) | -4% | 6% | 96.8% (active) | -4% | 25% | 12.7% | 1% | 16% | 92.9% (active) |
| C[C@]12CC[C@H](O)C[C@@H]1CC[C@@H]1[C@@H]2CC[C@]2(C)C=CC[C@@H]12 | -3% | 2% | 49.4% | -7% | -4% | 33.4% | -21% | 1% | 46.8% | -6% | 0% | 77.5% (active) | 9% | 23% | 95.1% (active) | -24% | 33% | 58.8% |
| CCCCCCCCCCC(C(=O)OCCCC)P(=O)(OCCCC)OCCCC (configuration not stated) | 11% | 95% (active) | 36.4% | 9% | 95% (active) | 73.2% (active) | 8% | 86% (active) | 30.8% | 13% | 96% (active) | 81.2% (active) | 4% | 95% (active) | 21.1% | 6% | 94% (active) | 59.3% |
| N#CCc1ccc2c(c1)Sc1ccccc1O2 | -159% | -54% | 90.5% (active) | -49% | -26% | 31.8% | -58% | -13% | 53% | -57% | -35% | -5.85% | -62% | -33% | 50.2% | -122% | -45% | 73.8% (active) |
| CC1(C)N([O-])[N+](=O)C1(Br)c1ccccc1 (configuration not stated) | 22% | 99% (active) | 86.7% (active) | 17% | 100% (active) | 93.8% (active) | -6% | 95% (active) | 92.6% (active) | 8% | 64% | 90.2% (active) | -24% | 96% (active) | 87.5% (active) | 25% | 99% (active) | 84.5% (active) |
| CNC(=O)OCCC(OC(=O)NC)C1CCC2C3CC=C4CC(OC(=O)NC)CCC4(C)C3CCC12C (configuration not stated) | 85% (active) | 94% (active) | 6.5% | 52% | 94% (active) | -1.8% | 77% (active) | 96% (active) | 2.6% | 72% (active) | 89% (active) | -6.45% | 73% (active) | 94% (active) | -1.8% | 88% (active) | 91% (active) | 34.5% |
| COc1ccc(C2=C(Cl)C(=O)N(c3ccc(OC)cc3)C(=O)C2(Cl)Cl)cc1 | 8% | 82% (active) | 85.6% (active) | -10% | 87% (active) | 97.8% (active) | 9% | 88% (active) | 67.1% | -4% | 42% | 56.8% | -8% | 84% (active) | 94.9% (active) | 6% | 71% (active) | 95.8% (active) |
| C=CS(=O)(=O)c1ccc2ccccc2c1 | -100% | 97% (active) | 99.5% (active) | -22% | 98% (active) | 99.4% (active) | -20% | 98% (active) | 99.2% (active) | -34% | 97% (active) | 98.7% (active) | -35% | 97% (active) | 98.8% (active) | -93% | 97% (active) | 99% (active) |
| CCCC1c2ccc(O)cc2CC1c1ccc(O)cc1 (configuration not stated) | -1% | 99% (active) | 99.2% (active) | -4% | 99% (active) | 99.4% (active) | -3% | 99% (active) | 99.5% (active) | 11% | 99% (active) | 52.4% | -1% | 99% (active) | 98.7% (active) | 1% | 99% (active) | 98.5% (active) |
| COc1cc(C2c3cc4c(cc3OC(NNc3ccccc3)C2C)OCO4)cc(OC)c1O (configuration not stated) | -5% | 97% (active) | 98.2% (active) | -15% | 98% (active) | 98.7% (active) | -13% | 99% (active) | 98.4% (active) | -5% | 96% (active) | 98.6% (active) | -7% | 97% (active) | 98.7% (active) | -11% | 97% (active) | 98.3% (active) |
| C[C@@]12C[C@@H](Br)[C@H](Br)C[C@]1(C)O2 | 0% | 16% | 94.5% (active) | -1% | 8% | 98.7% (active) | 0% | 15% | 98.1% (active) | -2% | 2% | 64.5% | -6% | 0% | 55% | -1% | 6% | 93.2% (active) |
| Nc1ccc(-c2ccc(Cl)cc2)cc1 | 0% | 96% (active) | 96.7% (active) | -2% | 61% | 78.7% (active) | -1% | 78% (active) | 94.5% (active) | -6% | 93% (active) | 92.2% (active) | 4% | 61% | 96.9% (active) | -1% | 95% (active) | 93.3% (active) |
